The experiment can be described thus: P-glycoprotein substrates identified in KB-8-5-11 adenocarcinoma cell line, qHTS therapeutic library screen (AID 1346987). Also: nearly all actives have a fitted effect of over 65% in size. As to activity change, negative = cytotoxicity: series mostly up to about 44 µM. An outline of the steps:
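Steps: plate 500 KB-8-5-11 cells/well in DMEM + 10% FCS (colchicine removed); pin compounds in dose-response; incubate 72 h, 37 degree C, 5% CO2; add CellTiter-Glo, 5 min; read luminescence.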

Records with an inconclusive call do not appear. A call without a number means that no potency is given here. A number with no mark means an inactive call. Activity calls are given as the source filed them. Calls follow the shape of the dose curve; as a rule, active = well fitted inhibition curve with a large enough effect; inconclusive = small, poorly fitted or top-dose-only effect; inactive = flat fitted curve, though single readings scatter. Where a SMILES comes first, the peptide text is derived from it. [ ]: non-standard residue; d: D form. ξ: configuration not given here. ξPhe(βξ-Me) = CC(c1ccccc1)C(N)C(=O)O; GABA = NCCCC(=O)O
Potency is read from the fitted curve at half-maximal effect.

As to `C=C(CCC1=C(C)[C@H]2[C@H](CC3[C@@H]4CC=C5C[C@@H](O)C[C@@H](O)[C@]5(C)C4[C@H](O)C[C@@]32C)O1)CO[C@@H]1O[C@H](CO)[C@@H](O)[C@H](O)[C@H]1O` (stereo partly drawn), the Potency is 1.53 µM (active).

Turning to `COC(=O)C(C)C1CCC2(C)C(=O)C=CC(C)(O)C2C1O` (stereo not drawn), the Potency entry is “inactive”. For `C[C@@H]1O[C@@H](O[C@H]2[C@H](OC(=O)[C@]34CCC(C)(C)C[C@H]3C3=CCC5[C@@]6(C)C[C@H](O)[C@H](O[C@@H]7O[C@H](CO)[C@@H](O)[C@H](O)[C@H]7O)[C@@](C)(CO)C6[C@H](O)C[C@@]5(C)[C@]3(C)CC4)OC[C@H](O)[C@@H]2O)[C@H](O)[C@H](O)[C@H]1O[C@@H]1OC[C@@H](O)[C@H](O[C@@H]2OC[C@](O)(CO)[C@H]2O)[C@H]1O` (stereo partly drawn), the activity change, negative = cytotoxicity was 6.69% [at 9.29 µM].

Consider `CO[C@H]1C[C@@H]2CC[C@@H](C)[C@@](O)(O2)C(=O)C(=O)N2CCCC[C@H]2C(=O)O[C@H]([C@H](C)C[C@H]2CC[C@@H](OP(C)(C)=O)[C@H](OC)C2)CC(=O)[C@H](C)/C=C(\C)[C@@H](O)[C@@H](OC)C(=O)[C@H](C)C[C@H](C)/C=C/C=C/C=C/1C`, for which the Potency entry is “inactive”. As for `O=C(O)c1ccccc1NC(=O)N1CCC(c2ccccc2C(F)(F)F)CC1`, the Potency entry is “inactive”. Take `CC(=O)NC1=NN(C(C)=O)C(C)(c2ccccc2)S1` (stereo not drawn): the Potency is 5.8 µM (active). With `CCc1cc(CN2CC(C(=O)O)C2)sc1-c1noc(-c2ccc(Oc3ccccc3)cc2)n1`, the Potency result was “inactive”. In the case of `O=C(CCCCN1CCOCC1)Nc1ccc(-c2cccnc2)cc1`, the Potency result is “inactive”.

On to `C[C@@H]1O[C@@H](O[C@H]2[C@H](O)[C@@H](O)[C@H](OC3CCC4(C)C5CCC(C)(C(CO)OC6OC(CO)C(O)C(O)C6O)CC5=CCC4C3(C)C)O[C@@H]2CO)[C@H](O)[C@H](O)[C@H]1O` (stereo partly drawn), for which the Potency entry is “inactive”. In the case of `C[C@H](NC(=O)CCc1nc2ccccc2c(=O)[nH]1)c1ccccc1`, the Potency entry is “inactive”.

Turning to `CC(C)C(C(=O)N(C)C(C)C(N)=O)N(C)C(=O)C1CCCN1C(=O)/C=C/C=C/C(O)C(C)O` (stereo not drawn), the Potency result is “inactive”. Still for that read-out and setting: then `CC(C)[C@H]1CC[C@@]2(O)COC(=O)[C@H]2[C@@H]1/C=C(\CO)C(=O)O`, with “inactive”; and `CC(=O)OC1C(O)CC2(C)C(CCC(C)C23Cc2c(O)cc(CO)c(C=O)c2O3)C1(C)C` (stereo not drawn), with “inactive”.

On to `C[C@@H]1O[C@@H](OC[C@H]2O[C@@H](Oc3cc(O)cc4c3C(=O)C(O)(Cc3ccc(O)cc3)O4)[C@H](O)[C@@H](O)[C@@H]2O)[C@H](O)[C@H](O)[C@H]1O` (stereo partly drawn), for which the Potency result was “inactive”. Consider `COc1ccc(C(O)C(C)OC2OC(CO)C(O)C(O)C2O)cc1` (stereo not drawn), for which the Potency entry is “inactive”. As for `CNC(=O)c1ccccc1Nc1nc(Nc2ccc3c(c2OC)CCCC(N2CCN(CCO)CC2)C3)ncc1Cl` (stereo not drawn), the Potency was 8.2 µM (active). With `O=C(OCC1=CC(O)C2C=CO[C@@H](O[C@@H]3O[C@H](CO)[C@@H](O)[C@H](O)[C@H]3O)C12)c1ccccc1` (stereo partly drawn), the Potency result was “inactive”.

On to `Cc1ccc(C)c(OCCn2cc(C(=O)O)c3ccccc32)c1`, for which the Potency result is “inactive”. Regarding `COc1ccc(/C=C/C(=O)O[C@@H]2[C@@H](O)[C@@H](O)[C@H](O[C@@H]3C=C(CO)[C@H]4[C@H](O[C@@H]5O[C@H](CO)[C@@H](O)[C@H](O)[C@H]5O)OC=C[C@H]43)O[C@H]2C)cc1O`, the Potency result is “inactive”.

For the molecule `O=C1CC2(CCCC2)[C@H](O)C(=O)N1CCCCN1CCN(c2ncccn2)CC1`, the Potency entry was “inactive”.

In the case of `Cc1ccc(-c2ccc3ncc4c(c3n2)n(C2CCN(C(=O)[C@H](C)O)CC2)c(=O)n4C)cn1`, the Potency is 0.164 µM (active). In the case of `CC1(C)CCCC2(C)C(C(=O)O)=CCC12` (stereo not drawn), the Potency result is “inactive”. Take `CCCN1CCC(c2cccc(S(C)(=O)=O)c2)CC1`: the Potency result is “inactive”.

Consider `Oc1ccc(CNc2ccccc2F)c2cccnc12`, for which the Potency is 6.51 µM (active). Take `CC(=O)O[C@H]1C[C@@](O)(C(C)C)C2[C@@H](OC(=O)c3ccc(O)cc3)C[C@@]3(C)O[C@H]3C[C@]21C` (stereo partly drawn): the Potency result was “inactive”. In the case of `CC1NC(=O)CCCNC(=O)C(Cc2c[nH]c3ccccc23)NC(=O)C(C)NC(=O)C(C(C)C)NC(=O)C(C(C)c2ccccc2)NC(=O)C(C(C)C)NC1=O` (stereo not drawn) (cyclo([GABA]AV[ξPhe(βξ-Me)]VAW); configuration not given here), the Potency result is “inactive”. Consider `C=C[C@]1(C)C[C@H](O)[C@@H]2[C@H](OC(=O)[C@@H]2C)C1/C(C)=C/O[C@@H]1O[C@H](CO)[C@@H](O)[C@H](O)[C@H]1O` (stereo partly drawn), for which the Potency result was “inactive”. As to `COC(=O)c1ccc(OC(CO)C(O)c2ccc(O)c(OC)c2)c(OC)c1` (stereo not drawn), the Potency entry is “inactive”. Regarding `Cc1cc(Nc2ncc3cc(-c4c(Cl)cccc4Cl)c(=O)n(C)c3n2)ccc1F`, the Potency is 1.3 µM (active).

Regarding `CC1CCC2(CO)C(C(=O)O)=CCCC2C1(C)CCc1ccoc1` (stereo not drawn), the Potency entry is “inactive”. Same read-out and setting: then `CS(=O)(=O)N1CCC(NC(=O)c2[nH]ncc2NC(=O)c2c(Cl)cccc2Cl)CC1`, with 9.2 µM (active); and `Cc1cc(C(=O)N2CCCCc3ccccc32)ccc1CNC(=O)N1CCC[C@H]1C(=O)N(C)C`, with “inactive”.

In the case of `NC(=O)c1cccc2cn(-c3ccc(C4CCCNC4)cc3)nc12` (stereo not drawn), the Potency entry is “inactive”. Turning to `C[C@@H]1C[C@@H]2O[C@H]2/C=C\C=C\C(=O)Cc2c(Cl)c(O)cc(O)c2C(=O)O1`, the Potency was 1.01 µM (active). For `CC1=C2C3OC(=O)C(C)C3(O)CCC2(C)CCC1O` (stereo not drawn), the Potency result is “inactive”.

In the case of `CS(=O)(=O)N(CC(=O)NCC1CC1)c1cc(C(F)(F)F)ccc1Cl`, the Potency entry is “inactive”.

In the case of `COC(=O)C1=CO[C@@H](O[C@@H]2O[C@H](CO[C@@H]3O[C@H](COC(=O)/C=C/c4cc(OC)c(O)c(OC)c4)[C@@H](O)[C@H](O)[C@H]3O)[C@@H](O)[C@H](O)[C@H]2O)[C@@H]2C(CO)=CC[C@H]12`, the Potency entry was “inactive”. On to `C=C1C[C@]23C[C@H]1[C@@H](O)C[C@H]2[C@@]12C=C[C@H](O)[C@@](C)(C(=O)O1)[C@H]2[C@@H]3C(=O)O`, for which the Potency entry was “inactive”. `CCCCNc1ncc2c(-c3ccc(F)cc3)nn(CC3CCC(N)CC3)c2n1` (stereo not drawn): the Potency is 1.78 µM (active). For `COC1C(CO)OC(n2cnc3c(=O)[nH]cnc32)C1O` (stereo not drawn), the Potency result is “inactive”.

`CCOc1cc2ncc(C#N)c(Nc3ccc(F)c(Cl)c3)c2cc1NC(=O)/C=C/CN(C)C`: the Potency was 3.26 µM (active). Consider `CC(Nc1ncnc2nc[nH]c12)c1cc2cccc(Cl)c2c(=O)n1-c1ccccc1` (stereo not drawn), for which the Potency result was “inactive”. On to `O=C(Nc1ccc(S(=O)(=O)Nc2nccs2)cc1)C(c1ccccc1)c1ccccc1`, for which the Potency entry is “inactive”. Take `COc1ccc(C2=N[C@@H](c3ccc(Cl)cc3)[C@@H](c3ccc(Cl)cc3)N2C(=O)N2CCNC(=O)C2)c(OC(C)C)c1`: the Potency result was “inactive”. For the molecule `CCNCc1nc2c(N)nc3ccccc3c2n1CC(C)(C)O`, the Potency result is “inactive”. On the same count and under the same terms, then `CC(C(O)/C=C/C(C)(C)O)C1CCC2(C)C3C(=O)C=C4C(CCC(O)C4(C)C)C3(C)CCC12C` (stereo not drawn), with “inactive”; and `Cc1[nH]nc(C(F)(F)F)c1Cc1sc2c(c1C(=O)N1C[C@](C)(O)CO1)c(=O)n(C)c(=O)n2C(C)C`, with “inactive”. With `C[C@@H]1C(=O)O[C@H]2[C@H](O)C34[C@H]5C[C@@H](C(C)(C)C)C36[C@@H](OC(=O)[C@@H]6O)O[C@@]4(C(=O)O5)[C@@]12O` (stereo partly drawn), the Potency entry was “inactive”. In the case of `COc1ccc(F)cc1-c1cc(NC(=O)[C@@H]2CCCNC2)ncc1Cl`, the Potency is 0.326 µM (active). `CC(=O)O[C@@H]1[C@@H](O)[C@H](C)O[C@@H](O[C@H]2[C@@H]3C=CO[C@@H](O[C@@H]4O[C@H](CO)[C@@H](O)[C@H](O)[C@H]4O)[C@@H]3[C@@]3(CO)O[C@@H]23)[C@@H]1OC(=O)/C=C/c1ccccc1`: the Potency result was “inactive”. On to `COc1cc(N)c(Cl)cc1C(=O)NC[C@@H]1CCN2CCC[C@@H]12`, for which the Potency entry is “inactive”.

`Cc1ncc(CCCN(C)C)cc1Nc1ncc2c(n1)-c1ccc(C(F)(F)F)cc1NC(=S)C2`: the Potency is 0.0651 µM (active).

In the case of `CC1=CC(=O)CC(C)(C)[C@@]1(O)CC[C@@H](C)O[C@@H]1O[C@H](CO)[C@@H](O)[C@H](O)[C@H]1O`, the Potency result is “inactive”. `CC1=C(COC2OC(CO)C(O)C(O)C2O)C(C(CO)C(=O)O)CC1` (stereo not drawn): the Potency result is “inactive”.

As for `Cc1[nH]c2ccccc2c1C1=C(NCCc2ccc(F)cc2)C(=O)N(C)C1=O`, the Potency is 16.4 µM (active). Take `CCC[C@@H]1O[C@@H]2C[C@H]3[C@@H]4CCC5=CC(=O)C=C[C@]5(C)[C@H]4[C@@H](O)C[C@]3(C)[C@]2(C(=O)CO)O1`: the Potency entry was “inactive”. Take `COc1ccc2c(OC)c3ccoc3nc2c1OC`: the Potency result is “inactive”. Same read-out and setting: then `CNC(=O)c1ccccc1Nc1nc(Nc2ccc3c(c2OC)CCC[C@@H](N2CCN(CCO)CC2)C3)ncc1Cl`, with 10.3 µM (active). As for `C[C@@H]1O[C@@H](O[C@H]2[C@H](O[C@H]3[C@H](O[C@H]4CC[C@@]5(C)C(CC[C@]6(C)C5CC=C5[C@@H]7CC(C)(C)C[C@@H](O)[C@]7(C)CC[C@]56C)[C@@]4(C)CO)O[C@H](C(=O)O)[C@@H](O)[C@@H]3O)OC[C@H](O)[C@@H]2O)[C@H](O)[C@H](O)[C@H]1O` (stereo partly drawn), the activity change, negative = cytotoxicity was 3.08% [at 9.29 µM]. The same measure, in the same setting: then `C[C@@H]1O[C@@H](O[C@@H]2[C@@H](O)[C@H](O[C@H]3CC[C@@]4(C)C(CC[C@]5(C)C4CC=C4[C@@H]6CC(C)(C)CC[C@]6(C(=O)O[C@@H]6O[C@H](CO)[C@@H](O)[C@H](O)[C@H]6O)CC[C@]45C)C3(C)C)O[C@H](C(=O)O)[C@H]2O)[C@H](O)[C@H](O)[C@H]1O` (stereo partly drawn), with 7.63% [at 9.29 µM]. As for `CC/C=C\[C@H](O)[C@H](O)C1=C(C)C(=O)[C@]2(O1)C(=O)N[C@@](OC)(C(=O)c1ccccc1)[C@@H]2O`, the Potency result was “inactive”. Turning to `C=C1C(=O)O[C@@H]2C/C(C)=C\C(=O)/C=C(\C)[C@@H](OC(=O)/C(C)=C\C)[C@H](O)[C@@H]12`, the Potency was 4.04 µM (active). With `C/C(=C\CC[C@@H](C)[C@H]1CC(O)[C@@]2(C)C3CC[C@H]4C(C)(C)[C@@H](OC5OCC(O)C(O)C5OC5OC(CO)C(O)C(O)C5O)CC[C@@]45C[C@@]35CC(O)[C@]12C)C(=O)O` (stereo partly drawn), the Potency result is “inactive”.

The values above are taken from PubChem BioAssay (NCATS).
